Source: PubChem BioAssay
The list is not random: actives were taken first. Their share in the collection is about 7.9%.
Marburg entry inh – blocks Marburg virus binding to or entry into cells | Marburg virus pseudotyped entry inhibition, cell reporter | Potency, µM (doses to about 37.8 µM), most hits filed as inhibitors | 300,000 compounds, 1.8% hits; calls by dose curve; tested in HEK293 cells
HCV inhibitor – blocks hepatitis C virus; AID 651820; Potency, µM (top dose mostly 41.8 µM), usual class: inhibitors; Huh7.5.1 HCVcc-Cre infection, luciferase reporter, 44 h; 340,000 compounds, 3.4% hits
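Whole-lifecycle infectious HCVcc-Cre system; cells 1,000/well, compound then virus (~0.5 moi) added 4 h after plating, 44 h culture. Luciferase read 15 sec following 15 min substrate incubation, room temp.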
Lassa entry inh – Lassa virus entry inhibition; 300,000 compounds, 1.2% hits; Lassa virus pseudotype entry inhibition, cell reporter; Potency, µM (titrated, usually from 37.9 µM), actives largely listed as inhibitors; calls by dose curve; tested in HEK293 cells; also: nearly all actives have a fitted effect of over 50% in size
FMDV antiviral – blocks foot and mouth disease virus. 410,000 compounds, 1.2% hits. Potency, µM (top dose mostly 57.9 µM), usual class: inhibitors. FMDV antiviral cell-based qHTS; calls by dose curve; tested in HEK293T cells; also: read-out not given here; nearly all actives have a fitted effect of over 45% in size
HCMV inh – human cytomegalovirus inhibition. HFF cells, HCMV-luciferase reporter, 72 h; active compounds read low. activity change, negative = inhibition, % at 57.5 µM. 410,000 compounds, 4.5% hits. AID 1259415; in the data active = activity change below about -60%; inconclusive = no clear call, values can overlap the other calls; inactive = above about -39%
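Two compound doses tested in HFFs infected with HCMV-luciferase, MOI 1 PFU/cell, 72 h at 37C. Lysate luminescence read with OneGlo; data normalized against buffer-only and 10uM Salinomycin inhibitor controls.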
HCV inh confirm – confirmation of hepatitis C virus inhibitors | shares compounds with HCV inhibitor | Potency, µM (doses to about 41.8 µM), usual class: inhibitors | 640 compounds, 78% hits | HCVcc-Cre infectious virus cell assay, luciferase, inhibition; also: nearly all actives have a fitted effect of over 80% in size
HCV host tox – host cell cytotoxicity counter-screen for HCV inhibitors; AID 720576; 640 compounds, 22% hits; shares compounds with HCV inhibitor; Potency, µM (titrated, usually from 41.8 µM), most hits filed as inhibitors; HCV host cell line cytotoxicity counterscreen;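 also: 44 h compound exposure; nearly all actives have a fitted effect of over 55% in size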
Hits are given with their value; 0 = inactive; ? = inconclusive; - = not tested or not shown. Unless noted, calls follow the shape of the dose curve; as a rule, active = well fitted curve in the direction sought with a large enough effect; inconclusive = small, poorly fitted or top-dose-only effect, or another doubt; inactive = no such curve, though single readings can be large; an effect the other way counts as inactive or inconclusive.

SMILES | Marburg entry inh | HCV inhibitor | Lassa entry inh | FMDV antiviral | HCMV inh | HCV inh confirm | HCV host tox
CCc1ccc(OCC(O)CN2CCC(CN3C(=O)c4cccc5cccc(c45)C3=O)CC2)cc1 (stereo not given) | ? | 6.3µM | ? | 0 | 0 | 7µM | 14µM
Nc1c(N(Cc2ccccc2)C(=O)CCc2ccccc2)c(=O)[nH]c(=O)n1Cc1ccccc1 | 0 | 0 | ? | 0 | ? | - | -
CCOC(=O)C1CCCN(C(=O)Cn2c(=O)cc(C)c3c(C)nn(C)c32)C1 (stereo not given) | - | - | 0 | ? | 0 | - | -
CCc1nc2cc(C(=O)N(C)C3CCOC3)cc(NC(=O)c3ccccc3OC)c2n1C (stereo not given) | - | - | - | 0 | - | - | -
N=c1c(S(=O)(=O)c2ccc(Br)cc2)cc2c(=O)n3ccccc3nc2n1C1CCCCC1 | - | ? | - | 0 | 0 | 14µM | 0
CC(C)NC(=O)Cn1c(=O)nc(-c2ccccc2)c2ccccc21 | - | - | 0 | 0 | 0 | - | -
COc1ccc(CCNC(=O)c2cc3c(=O)n4ccccc4nc3n(CCCN3CCOCC3)c2=N)cc1 | - | 8.9µM | - | 0 | ? | 16µM | 0
COc1ccc(CCNC(=O)c2cc3c(=O)n4ccccc4nc3n(C3CCCCC3)c2=N)cc1 | - | 7.9µM | - | ? | 0 | 14µM | 0
COc1ccc(CCNC(=O)c2cc3c(=O)n4ccccc4nc3n(CCCN3CCOCC3)c2=N)cc1OC | - | ? | - | 0 | ? | - | -
Cc1cc(N2CCN(Cc3nc(-c4ccc(Cl)cc4)oc3C)CC2)cc(C)n1 | 4µM | 2.2µM | ? | 0 | ? | 10µM | ?
Cc1cc(C)nc(NC(=S)NC(=O)c2ccccc2F)n1 | 0 | 0 | 0 | 0 | 0 | - | -
Cc1nc2ccccc2n1Cc1ccc(Br)cc1 | ? | 2.5µM | 0 | ? | ? | 2µM | 2µM
O=C1CCC[C@H]2[C@@H](Cc3ccccc3)[C@@H](NS(=O)(=O)c3ccc(F)cc3)CC[C@]23CCCN13 | - | - | - | - | 0 | - | -
COc1ccc(NC(=O)Nc2cccc(Cl)c2Cl)c(OC)n1 | ? | 2.8µM | 0 | 0 | -70 | ? | 0
Cc1cc(N2CCN(C)CC2)nc2ccc(NC(=O)c3ccc(Br)o3)cc12 | 0 | ? | 0 | 0 | 0 | - | -
COc1ccc(NC(=O)CCN2C(=O)C3C4C=CC(C4)C3C2=O)cc1 (stereo not given) | ? | 0 | 0 | 0 | 0 | - | -
O=S(=O)(Nc1ccc2nc(-c3cccc(Cl)c3)nn2c1)c1ccco1 | - | - | - | - | 0 | - | -
O=C(Nc1ccc(C(=O)N2CCCCC2)cc1)C1=CSCCO1 | - | 0 | - | 0 | 0 | - | -
CC1CCCCN1CCNc1nc(=S)[nH]c2ccccc12 (stereo not given) | 0 | 3.5µM | 0 | 0 | 0 | 0 | 0
COc1ccc(-c2sc3ccc(N4CCOCC4)cc3c2C#CCO)cc1 | - | 3.2µM | - | 16µM | -87 | 4.4µM | 5µM
CSc1ccc(CN2CCN(Cc3ccc([N+](=O)[O-])cc3)CC2)cc1 | ? | ? | ? | ? | 0 | 4µM | 7µM
CC12CC3(C)CC(C)(C1)CC(C(=O)NC(=S)N1CCCC1)(C2)C3 | ? | 0 | 0 | 0 | 0 | - | -
CCOCCCn1c(=N)c(C(N)=S)cc2c(=O)n3cccc(C)c3nc21 | 0 | ? | 0 | 0 | 0 | 20µM | 0
CC1CCCCC1NC(=O)C1CCN(c2c3c(nc4ncnn24)CCC3)CC1 (stereo not given) | 0 | ? | 0 | 0 | 0 | - | -
CN(c1ccc(C(=O)NCCSCc2ccc(Cl)cc2)cc1)S(=O)(=O)c1ccccc1 | 0 | ? | ? | 0 | 0 | - | -
SMILES | Marburg entry inh | HCV inhibitor | Lassa entry inh | FMDV antiviral | HCMV inh | HCV inh confirm | HCV host tox
Cc1ccc(OC(=O)CSc2nnc(-c3ccc4c(c3)OCO4)o2)c(C)c1 | 0 | - | 0 | 0 | 0 | - | -
O=C(CN1C2=NCCN2c2ccccc21)C12CC3CC(CC(C3)C1)C2 | ? | ? | ? | ? | ? | 28µM | 0
COc1ccc(Cl)cc1NC(=O)C(C)OC(=O)C1=NNC(=O)CC1 (stereo not given) | - | ? | - | 0 | 0 | ? | 0
O=S(=O)(c1ccc(N2CCN(Cc3ccccc3)CC2)nc1)N1CCCC1 | - | 0 | - | 0 | 0 | - | -
O=[N+]([O-])c1ccc2nn(Cc3ccccc3)cc2c1 | - | 0 | - | 0 | 0 | - | -
CCOc1ccccc1-n1c(=S)sc2c(=O)n(-c3ccc(C)cc3)c(=S)[nH]c21 | ? | ? | ? | 0 | 0 | - | -
OC1CCN(Cc2cccc(Oc3ccccc3)c2)CC1 | 0 | 0 | 0 | 0 | 0 | - | -
Clc1ccc(-n2cccc2CN2CCc3nnc(Cc4ccccc4)n3CC2)nc1 | - | - | - | 0 | - | - | -
COCCCn1c(SCC(=O)N2CCOCC2)nc2cc(Cl)ccc2c1=O | - | 0 | - | 0 | 0 | - | -
CCOCC(=O)Nc1nc2ccc(OC)cc2s1 | ? | 0 | ? | 0 | 0 | - | -
